From PubChem BioAssay AID1259343 (VanderVen Lab, College of Veterinary Medicine, Cornell …, 2017)
About 2,900 (47%) of roughly 6,200 compounds were called active. Rule as the data show it: active = inhibition above about 50%; inactive = the rest. The set was probably picked from earlier hits. Some of the results follow.

assay: Mycobacterium tuberculosis growth inhibition, primary screen (AID 1259343); details: inhibition: at 10 µM, hits give high values; outcome: 10 uM

| SMILES | inhibition |
| --- | --- |
| Cc1nc(C)c(CN2CCCC(C(=O)Nc3ccc(-c4cccc(F)c4)cc3)C2)nc1C (stereo not drawn) | 90.5% (active) |
| CC(NC(=O)c1c(O)nc2sccn2c1=O)c1ccccc1 (stereo not drawn) | 90.9% (active) |
| O=C(C1COc2ccccc2O1)N1CCc2onc(-c3cccc(F)c3)c2C1 (stereo not drawn) | 10.6% (inactive) |
| CN(C)C(=O)CSCC(=O)O | -0.78% (inactive) |
| Cc1cccc(-c2ncc(CNCCCc3ccccc3)cn2)c1 | 24.1% (inactive) |
| CCCN1CCCc2cc(CCNS(=O)(=O)Cc3cccc(C)c3)ccc21 | 31.9% (inactive) |
| Oc1c(I)cc2oc3c(c2c1C=NCc1ccncc1)CCCC3 | 8.12% (inactive) |
| C=C(C)COc1ccc2c(=O)c(-c3ccccc3)c(C)oc2c1 | 51.9% (active) |
| COc1cccc(-c2noc(CSc3ncnc4sccc34)n2)c1 | 98.8% (active) |
| CC(C)(C)c1nc(CNC(=O)Cc2ccc(Cl)cc2)no1 | 27.8% (inactive) |
| CC(C)OCCCNc1ncnc2c1c(-c1ccccc1)cn2-c1ccccc1 | 101% (active) |
| Cc1cc(C)cc(OCCN(C)C(=O)Nc2ccc(F)cc2)c1 | 30.4% (inactive) |
| O=C(Nc1nc(-c2ccc(Br)s2)cs1)c1ccc(Br)s1 | 81.8% (active) |
| CN(Cc1nc(-c2ccccc2)no1)Cc1ccnc2ccccc12 | -26.1% (inactive) |
| Cc1cccc(C)c1OC1CN(C(=O)C(=O)c2ccco2)C1 | 45.6% (inactive) |
| Cc1cc(=O)[nH]c(-n2nc(C)cc2NC(=O)c2cc(C(F)(F)F)cc(C(F)(F)F)c2)n1 | 98.3% (active) |
| COc1cc(C2=NC(=Cc3ccc(N4CCOCC4)s3)C(=O)O2)cc(OC)c1OC | 79.7% (active) |
| O=C(NCCOc1cc(N2CCCCC2)ncn1)Nc1ccccc1Cl | 56% (active) |
| O=C(NCc1ccc(Cl)s1)c1cc(COc2cccc(C(F)(F)F)c2)on1 | 82.4% (active) |
| OCC1(Cc2ccccc2C(F)(F)F)CCN(c2ccc(Cl)cn2)CC1 | 8.01% (inactive) |
| CCc1cc(=O)[nH]c(-n2nc(C)cc2NC(=O)Cc2ccc(OC)c(OC)c2)n1 | 48% (inactive) |
| C#CCN(C)C(=O)c1ccc(-c2cccc(C(F)(F)F)c2)s1 | 23.8% (inactive) |
| CCCc1cc(=O)[nH]c(-n2nc(C)cc2NC(=O)c2cc(OC)c(OC)c(OC)c2)n1 | 100% (active) |

| SMILES | inhibition |
| --- | --- |
| CCOc1cc(C(=O)Nc2cc(C)nn2-c2nc(C)cc(=O)[nH]2)cc(OCC)c1OCC | 100% (active) |
| CCCCN1C(=O)C(=Cc2cccnc2)SC1=Nc1ccc(OC)cc1 | 87.8% (active) |
| Oc1ccc(-c2csc(Cc3ccccc3)n2)cc1O | 30.3% (inactive) |
| Cc1cccc2nc(-c3ccc(C(C)(C)C)cc3)c(NC(C)(C)C)n12 | 73.6% (active) |
| CN(Cc1ccoc1)C(=O)c1cn(Cc2cccc(C(F)(F)F)c2)nn1 | 14.9% (inactive) |
| COc1ccc2c(c1)CCc1c(-c3ccc(C(=O)NCCCSC)cc3)n[nH]c1-2 | 95.5% (active) |
| COc1ccc(CN2CCN(C(c3ccc(F)cc3)c3ccc(F)cc3)CC2)c(OC)c1OC | 29.5% (inactive) |
| CCN(CC)c1ccc(CN(C)S(=O)(=O)c2ccc(F)cc2)cc1 | 33.5% (inactive) |
| CC1Cc2ccccc2N1C(=O)C1CCN(c2ccc(C#N)cn2)CC1 (stereo not drawn) | -4.71% (inactive) |
| COc1ccc(CCNc2ncnc3[nH]ncc23)cc1 | 8.19% (inactive) |
| COC(=O)C(C)Sc1ncnc2c1nnn2-c1ccc(OC)cc1 (stereo not drawn) | 72.2% (active) |
| COc1cccc(C(=O)Nc2cc(-c3cccs3)nn2-c2nc(C)c(C)c(=O)[nH]2)c1OC | -24.6% (inactive) |
| Nc1ccc(S(=O)(=O)Nc2ccnn2-c2ccccc2)cc1 | 55.2% (active) |
| COCCNc1ncnc2c1c(-c1ccccc1)cn2-c1cccc(Cl)c1 | 42.5% (inactive) |
| CCOC(=O)CC(=O)CSc1nc(-c2cccc(C)c2)ns1 | 82.2% (active) |
| CN(C)CC/C=C1\c2ccccc2Sc2ccc(Cl)cc21 | 90.1% (active) |
| CC(NC(=O)c1ccc(Cl)o1)c1ccc(C(F)(F)F)cc1 (stereo not drawn) | 85.3% (active) |
| CCN1CCc2c(sc(NC(=O)c3ccccc3)c2-c2nc3ccccc3s2)C1 | 100% (active) |
| Fc1ccc(CSCc2csc(-c3ccc(F)cc3)n2)cc1 | 38.6% (inactive) |
| COC(=O)c1ccc(-c2noc(CN(C)Cc3cccc(-n4cccn4)c3)n2)cc1 | 50.6% (active) |
| N#Cc1nc(NC(=O)c2ccc(N3CCCC3)c(F)c2)[nH]c1C#N | 70.6% (active) |
| O=C(Nc1cccc(-c2noc(C3CC3)n2)c1)C1CCOCC1 | 11.2% (inactive) |
| CC1(C)C2CCC1(C)C(NC(=O)COc1ccccc1Cl)C2 (stereo not drawn) | 91.4% (active) |

| SMILES | inhibition |
| --- | --- |
| CC(=NNc1ncnc2sc3c(c12)CCC3)c1cc2ccccc2o1 | 24.7% (inactive) |
| Cc1nc2cc(OCc3cc(C(=O)N4CCN(C)C(c5ccccc5)C4)no3)ccc2s1 (stereo not drawn) | 10.6% (inactive) |
| Cc1ccc(N(CC(=O)O)S(C)(=O)=O)cc1C | 92.8% (active) |
| CN(C)C=Nc1nc(-c2ccccc2)c(-c2ccccc2)s1 | 15.9% (inactive) |
| N#Cc1ccc(C=Nn2c(-c3ccc(F)cc3)csc2=Nc2cccnc2)cc1 | 97.7% (active) |
| Cc1ccc(-c2ccc(C3=CC(C)(C)OC3=O)cc2)cc1 | 43.7% (inactive) |
| O=C1/C(=C\c2ccc(Cl)cc2)COc2ccccc21 | 93.1% (active) |
| CCCCCCCCc1ccc(CCC(N)(CO)CO)cc1 | 92% (active) |
| O=C(Nc1ccc(Oc2ccccc2F)cc1)C1CCN(C(=O)C2CCCO2)CC1 (stereo not drawn) | inactive |
| CCc1cc(=O)[nH]c(-n2nc(C)cc2NC(=O)c2ccc([N+](=O)[O-])cc2)n1 | 101% (active) |
| CNC(=O)C(C#N)C(=O)c1sc(-c2ccc(Cl)s2)nc1C (stereo not drawn) | 54.5% (active) |
| CC(C)c1cc(C(=O)NCc2nc(Cc3cccs3)no2)n(C)n1 | 13.7% (inactive) |
| CCOC(=O)c1nn(-c2ccccc2)c(=O)cc1NC(=O)c1ccc(C(C)(C)C)cc1 | -13.4% (inactive) |
| CCc1c(C)nc(-n2nc(C)cc2NC(=O)Cc2ccc(OC)cc2)[nH]c1=O | 99.1% (active) |
| Cc1ccc(NS(=O)(=O)N2CCCCC2)cc1Cl | 23.6% (inactive) |
| CCc1ccc(S(=O)(=O)c2cnc3ccc(C)cc3c2N2CCC3(CC2)OCCO3)cc1 | 67.2% (active) |
| Cc1ccc(CN(C)Cc2nc(CC3CC3)no2)o1 | inactive |
| S=C(Nc1ccc2c(c1)OCO2)Nc1ccccc1Cl | 19.5% (inactive) |
| O=c1oc2ccccc2cc1S(=O)(=O)c1ccc(Cl)cc1 | -58.5% (inactive) |
| Cc1noc(CNc2cc(Cl)ccc2Oc2ccccc2)n1 | 33.9% (inactive) |
| O=c1[nH]c2ccccc2n1CCCSc1nnc(COc2ccccc2Cl)o1 | 42.5% (inactive) |
| NCCc1cccc(OCCCc2ccccc2)c1 | 57.2% (active) |
| COc1c(Cl)cc(NC(=O)C2CC(=O)N(C)C2)cc1Cl (stereo not drawn) | 43.6% (inactive) |

| SMILES | inhibition |
| --- | --- |
| Cc1ccc(OCc2cc(C(=O)N(C)CC3Cc4ccccc4O3)no2)cn1 (stereo not drawn) | inactive |
| Fc1ccc(C2C=C(c3cccs3)Nc3nnnn32)cc1 (stereo not drawn) | 51% (active) |
| c1ccc2c(c1)oc1c(N3CCCCCC3)ncnc12 | -12.7% (inactive) |
| CN(C1CCCCC1)S(=O)(=O)N1CCN(c2cccc(F)c2C#N)CC1 | 10.2% (inactive) |
| COC(=O)c1c(N)sc2c1CCC(C(C)(C)C)C2 (stereo not drawn) | -34.2% (inactive) |
| CCOc1ccc(N=C2NC(=O)C(CC(=O)c3ccccc3)S2)cc1 (stereo not drawn) | 54.9% (active) |
| Cc1cc(N)c2ccccc2[n+]1CCCCCCCCCC[n+]1c(C)cc(N)c2ccccc21 | 72.6% (active) |
| Cc1[nH]n2c(=O)cc(C(C)(C)C)nc2c1-c1ccc(Cl)cc1 | 101% (active) |
| O=C(c1cc(COc2cccc(C(F)(F)F)c2)on1)N1CCCN(c2ncccn2)CC1 | inactive |
| O=C(NCc1ccccc1)c1coc(Br)c1 | 41.6% (inactive) |
| CC(C)C(NC(=O)C1=Cc2ccccc2OC1)c1cccs1 (stereo not drawn) | 5.93% (inactive) |
| CCC1C=CCN1C(=O)c1cc(COc2ccc3sc(C)nc3c2)on1 (stereo not drawn) | 94.8% (active) |
| Cc1ccc(Cc2nc(CSCCc3ccccc3)cs2)cc1 | 63.4% (active) |
| O=C(O)c1ccc(COc2cccc(Cl)c2)s1 | 81.8% (active) |
| c1ccc2c(c1)CN1CCCC1=N2 | 101% (active) |
| Cc1ccc(CN2CCN(N=CC(Br)=Cc3ccccc3)CC2)c(C)c1 | 98.3% (active) |
| CC(Cc1cccnc1)NCc1nc(Cc2ccccc2F)no1 (stereo not drawn) | 33.9% (inactive) |
| CC1CN=C(Nc2ccc(C(C)C)cc2)S1 (stereo not drawn) | 6.24% (inactive) |
| COC(=O)c1ccc(NC(=O)Cc2cc(-c3cc4ccccc4o3)on2)cc1 | 84% (active) |
| O=C(Nc1ccc(-n2cccc2)cc1)C1=CN2CCN(Cc3cscn3)C(=O)N=C2O1 | 4.33% (inactive) |
| CC(C)Sc1n[nH]c(=S)s1 | -48.8% (inactive) |
| CC(Oc1ccc(F)cc1)c1n[nH]c(=S)o1 (stereo not drawn) | -17.5% (inactive) |
| Cc1cc(C(F)(F)F)c2c(n1)sc1c(O)cc(=O)[nH]c12 | 27.2% (inactive) |

| SMILES | inhibition |
| --- | --- |
| O=C(Nc1cccc(-c2nc3c(s2)CCCC3)c1)C1CC1 | 7.39% (inactive) |
| Cc1ccc(-n2cc(O)nn2)cc1 | 94% (active) |
| CCc1ccc(-c2nc(SC3CCCCC3=O)n[nH]2)cc1 (stereo not drawn) | 57.1% (active) |
| Cc1ccccc1Cn1nc(-c2cccs2)ccc1=O | 89.9% (active) |
| COCC(C)NC(=O)c1ccc(CSc2ccccc2)o1 (stereo not drawn) | -22.4% (inactive) |
| O=S(=O)(Nc1ccccc1I)c1ccc(C(F)(F)F)cc1 | 41.5% (inactive) |
| CC(C)CCc1nc(Cn2c(C(F)(F)F)ccc(C(N)=O)c2=O)cs1 | 11.8% (inactive) |
| O=C1OCC(CO)(CO)N=C1NNc1ccc(Cl)c(Cl)c1 | 87.5% (active) |
| Cc1cccc(C2CC(C(=O)N(C)Cc3ccco3)CN(Cc3cccc(F)c3)C2)c1 (stereo not drawn) | 54.6% (active) |
| COc1cccc(CC2(CO)CCCN(C(=O)CCCc3ccc(Cl)cc3)C2)c1 (stereo not drawn) | 20.4% (inactive) |
| COc1ccc(CC(=O)N2CCC(c3nc(-c4ccc(Cl)cc4F)no3)CC2)cc1 | 89% (active) |
| COc1ccc(-c2nc(-c3ccccc3F)cs2)cc1OC | 12.5% (inactive) |
| Cc1c(C(=O)NCc2ccc(Cl)c(Cl)c2)sc(=O)n1Cc1cccc(F)c1 | 41.3% (inactive) |
| CN(CC(F)(F)C(F)F)S(=O)c1ccc2ccccc2c1 (stereo not drawn) | 49% (inactive) |
| COc1ccc(Nc2nc3cc(Cl)ccc3o2)cc1Cl | 21.2% (inactive) |
| Cc1ccc(CNc2ncnc3[nH]ncc23)o1 | 99.6% (active) |
| Fc1ccc(-c2nc3c(NCc4ccccc4)nccc3[nH]2)cc1F | 35.1% (inactive) |
| OCC#CCSc1nnc(-c2ccccc2Br)o1 | 99.2% (active) |
| Cc1ccc(NS(=O)(=O)c2cc(Cl)cc(Cl)c2)cc1 | 88.4% (active) |
| O=C1CCC(=O)N1OCCOc1cccc(Oc2ccccc2)c1 | 72% (active) |
| CC(=O)c1cc(Cl)ccc1OCC(=O)Nc1ccc(C)cc1Br | 29.6% (inactive) |
